Reference: ChEMBL document CHEMBL3988442, “University of Dundee, Small-Polar-MMV Screening Library” (2021)
The campaign covered roughly 48,000 compounds. About 13,000 (27%) showed an effect of 50% or more. This is one part of the list.

Tested on: Wolbachia pipientis
Assay: Anti-Wolbachia Cell-Based Screen
Format: functional
Parameters: scale not given: in the data most compounds retested in dose-response had high values
Details: 5 µM

In order of rising “Percent Effect” value:
1. COc1ccccc1OC1(C(=O)O)CCN(c2cnccn2)CC1  -132.5%
2. COc1ccccc1OCCCc1cc(C)nc(N)n1  -105.6%
3. CN(C)C(=O)N1CCCC2(CCN(c3ccsc3)C2=O)C1 (stereo not given)  -73.81%
4. COC(CNC(=O)CNC(=O)c1ccccc1)c1cccc(Cl)c1 (stereo not given)  -36.87%
5. CCn1nc(CNC(=O)C2CC(=O)N(C3CCCC3)C2)c2ccccc21 (stereo not given)  -24.02%
6. CCO[C@@H]1CC[C@H]2[C@H]1OCCN2C(=O)c1ccc(OC)c(F)c1  -22.06%
7. CCN1CCC2(CC1)c1nc[nH]c1CCN2S(C)(=O)=O  -21.15%
8. Cc1ccccc1CS(=O)(=O)NCCCN1CCCC1  -20.74%
9. CCn1nc(CNC(=O)C2CCCN(C(=O)COC)C2)c2ccccc21 (stereo not given)  -19.96%
10. CS(=O)(=O)NCCC(=O)NC1(c2ccc(F)cc2)CCCC1  -19.35%
11. Cc1ncsc1CN1C[C@H](OCC(C)C)[C@H]2OCCC[C@H]21.O=C(O)C(F)(F)F  -14.06%
12. COc1cc(CN2CCC(O)(c3ccc(C)cn3)CC2)cc(Cl)c1OC  -12.14%
13. CCS(=O)(=O)N1CCOC2(CCCN(c3cnccn3)C2)C1.O=C(O)C(F)(F)F (stereo not given)  -12.03%
14. O=C(N1CCCC1)N1CCCC2(CCN(c3ccsc3)C2=O)C1 (stereo not given)  -11.99%
15. O=C(NCC1CC1)C1=NOC2(CCN(Cc3ccsc3)C2)C1 (stereo not given)  -10.07%
16. Cc1occc1C(=O)N1CCCC2(CCN(c3ccsc3)C2=O)C1 (stereo not given)  -9.998%
17. O=C(CO)N1CCCC2(CCN(c3ccsc3)C2=O)C1 (stereo not given)  -8.553%
18. c1ccc(-c2nccc(N3CCc4c(ncn4C4CC4)C3)n2)cc1  -6.711%
19. Cc1ccc(C(=O)N2CCO[C@H]3[C@@H](OCc4ccccn4)CC[C@@H]32)o1.O=C(O)C(F)(F)F  -5.404%
20. CCNC(=O)NCc1ccc(CN2CCCC(C)C2)cc1 (stereo not given)  -3.525%
21. Cc1ccc(CN2CCC3(CC(C(=O)NCC4CC4)=NO3)C2)s1 (stereo not given)  -2.379%
22. COC(=O)C1CCN(C(=O)c2ccc(C)c(NS(C)(=O)=O)c2)CC1  -2.362%
23. N#Cc1ccc(N2CCCN(CC(N)=O)CC2)cc1  -2.311%
24. O=C(NCc1nncn1C1CC1)C1(c2ccc(F)cc2)CCCC1  -0.2127%
25. CN(C)S(=O)(=O)NCCn1nc(-c2ccccc2)n(C)c1=O  -0.1642%
26. CC(C)Oc1ccc(CN2CCCC(N3CCOCC3)C2)cc1CO (stereo not given)  -0.1551%
27. Cc1cc(C)c2[nH]c(CN3CCCC(N4CCOCC4)C3)cc(=O)c2c1 (stereo not given)  0.1169%
28. O=C(NCC1CC1)C1=NOC2(CCN(Cc3ccc(Cl)c(F)c3)C2)C1 (stereo not given)  0.8389%
29. CC(C#N)NS(=O)(=O)c1cccc(C(C)C)c1 (stereo not given)  0.8918%
30. O[C@@H]1CN(CC2=Cc3cc(Cl)ccc3OC2)CC[C@H]1N1CCCCCC1  0.906%
31. O=C(c1ccc(-n2ccnc2)cc1)N1CCN(c2cnccn2)CC1  1.028%
32. COc1ccc(CN2CCCC(n3cccn3)C2)c(Cl)c1OC (stereo not given)  1.14%
33. CNC(=O)[C@@H]1COC[C@H]2CN(C(=O)c3ccc(C)c(F)c3)C[C@H]21  1.789%
34. O=C(NCC(O)COc1ccc(F)cc1)C1(c2ccc(F)cc2)CC1 (stereo not given)  2.033%
35. O=C(CSc1ccccc1)Nc1cnn(CC(=O)N2CCCO2)c1  2.043%
36. Cc1nocc1C(=O)N1CCCC2(CCN(c3ccsc3)C2=O)C1 (stereo not given)  2.801%
37. CC(NC(=O)c1csnn1)c1ccc(OCC2CC2)c(F)c1 (stereo not given)  3.063%
38. COCC(=O)NCc1cc2n(n1)CCCN(CCCC1CCCC1)C2  3.539%
39. CS(=O)(=O)N1C[C@@H]2CC[C@H](C1)N(C(=O)Cn1nc3ccccc3n1)C2  3.871%
40. CN1CCC(NN2CCN(C)CC2)CC1  4.594%
41. CCn1nc(CNC(=O)C2CCCN(CC(N)=O)C2)c2ccccc21 (stereo not given)  4.996%
42. CC(NC(=O)C(C)(C)C#N)c1ccc(OCC2CC2)c(F)c1 (stereo not given)  5.136%
43. O=C(C1=CCCC1)N1CCC[C@]2(C[C@@H](OCc3ccccn3)CO2)C1.O=C(O)C(F)(F)F  5.284%
44. Cn1ccc(C(=O)N2C[C@@H]3CCN(c4cnccn4)C[C@@H]3C2)n1.O=C(O)C(F)(F)F  6.862%
45. Cc1csc(N2CCN(C(=O)CCC(=O)c3ccc(C)s3)CC2)n1  7.228%
46. O=C(O)C(F)(F)F.O=C(c1ccccn1)N1CCCC2(CCN(c3ccsc3)C2=O)C1 (stereo not given)  9.828%
47. CCN1CC(C(=O)NCc2nn(CC)c3ccccc23)CCC1=O (stereo not given)  10.79%
48. CCS(=O)(=O)N1CCOC2(COCCN(c3nccs3)C2)C1 (stereo not given)  11.05%
49. CC(C)c1ccc(S(=O)(=O)NC2CCN(CC(F)(F)F)C2)cc1 (stereo not given)  12.82%
50. COc1ccc(CN2CCCC(N3CCCC3)C2)cc1Cn1cncn1 (stereo not given)  15.57%
51. Cc1ccc(C)c(OCC(O)CN(C)CC(=O)Nc2cc(C)on2)c1 (stereo not given)  16.51%
52. CCc1ccc(C(NC(=O)CCS(C)(=O)=O)C(C)(C)C)o1 (stereo not given)  18.74%
53. Cn1nccc1C(=O)N1CCCC2(CCN(c3ccsc3)C2=O)C1 (stereo not given)  54.5%
54. CC(=O)NCC(=O)NCC1(O)CCN(c2cnccn2)C1 (stereo not given)  78.54%
55. CN(C)S(=O)(=O)NCc1nn(CCN2CCCC2)c(=O)c2ccccc12  91.81%
56. O=C1N(c2ccsc2)CCC12CCCN(c1ncc(F)cn1)C2 (stereo not given)  91.96%
57. COc1ccc(CN2CCC3(CC(C(=O)NCC(C)C)=NO3)C2)cc1 (stereo not given)  91.98%
58. CC(C)CNC(=O)C1=NOC2(CCN(Cc3ccoc3)C2)C1 (stereo not given)  98.99%
59. COc1cc(CN2CC[C@@H](N3CCCCCC3)[C@H](O)C2)cc(Cl)c1OC  100.3%
60. CCc1ccc(CN2CCC3(CC(C(=O)NCC(C)C)=NO3)C2)o1 (stereo not given)  102%
61. CC(C)CNC(=O)C1=NOC2(CCN(Cc3ccc(C(C)C)cc3)C2)C1 (stereo not given)  105.9%
62. CCO[C@@H]1CC[C@H]2[C@H]1OCCN2C(=O)c1nn(C)c2ccccc12  106.4%
63. CCNC(=O)NCc1nn(CCN2CCCC2)c(=O)c2ccccc12  106.7%
64. COc1cc(Cl)cc(CN2CCCC(N3CCOCC3)C2)c1OC (stereo not given)  106.9%
65. CCOC(=O)NCc1nn(CCN2CCCC2)c(=O)c2ccccc12  108%
66. CCO[C@H]1CC[C@H]2[C@H]1OCCN2C(=O)c1nn(C)c2ccccc12  108.7%
67. COCC(=O)NCc1nn(CCN2CCCC2)c(=O)c2ccccc12  112.1%
68. COc1cc(Cl)cc(CN2CCCC(N3CCCC3)C2)c1OC (stereo not given)  116%
69. O=C1N(c2ccsc2)CCC12CCCN(c1ccccn1)C2 (stereo not given)  116.3%
70. Cn1ccc(C(=O)NCC2(O)CCN(c3cnccn3)C2)n1 (stereo not given)  120.2%
